In the test the target is T1, CRBN, Q96SW2.
T1 chain: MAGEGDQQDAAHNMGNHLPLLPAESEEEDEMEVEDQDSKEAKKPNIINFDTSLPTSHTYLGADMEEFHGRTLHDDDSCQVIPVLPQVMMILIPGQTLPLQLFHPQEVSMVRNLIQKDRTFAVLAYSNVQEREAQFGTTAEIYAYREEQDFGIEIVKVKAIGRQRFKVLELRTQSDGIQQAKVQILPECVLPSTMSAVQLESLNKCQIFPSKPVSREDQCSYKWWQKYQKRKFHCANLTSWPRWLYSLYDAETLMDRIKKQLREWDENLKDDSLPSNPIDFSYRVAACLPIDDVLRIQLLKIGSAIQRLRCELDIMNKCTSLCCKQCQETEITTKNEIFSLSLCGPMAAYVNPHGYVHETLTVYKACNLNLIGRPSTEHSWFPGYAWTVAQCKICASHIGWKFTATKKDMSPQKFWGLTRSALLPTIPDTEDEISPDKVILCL
In words: log2 fold change of degron read counts, EGFP-low vs EGFP+ sorted cells (limma voom), compound-induced degradation; higher = more compound-induced degradation of the degron-EGFP fusion; degrons are variants of IKZF1/3 zinc finger 2; compound dose not given here. As to conditions: Jurkat, 18 h.

Setting [1] is: compound: compound 19 (5-tert-butyl-thalidomide).
Where [2] appears, read: compound: compound 22 (5-morpholino-thalidomide).
Setting [3] is: compound: compound 33 (diphenyl IMiD analogue).

Whole data set: some 8,300 sequences, median “log2 fold change of degron read counts, EGFP-low vs EGFP+ sorted cells (limma voom), compound-induced degradation” near -1.1, cut for the highest 2% near 3.2. For the sample, the highest values were picked, then their nearest neighbours and some sequences at random.
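Note: pooled lentiviral library of zinc finger degron-EGFP fusions in mCherry-positive Jurkat cells, FACS-sorted after compound exposure, with degron abundance counted by next-generation sequencing.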

For FSCPICGHHFTQKGNLLRHIKL [46F_47S_49P_50I_52G_53H_54H_55F_67L_, Q9UKT9], the “log2 fold change of degron read counts” value by setting is: under setting [1], -1.98; under setting [2], -2.66; under setting [3], -2; (compound: thalidomide) -1.93.

Consider FDCPICGRVFTQKGNLLRHIKL [46F_47D_49P_50I_52G_53R_54V_55F_67L_, Q9UKT9], for which the “log2 fold change of degron read counts” value under setting [1] is -0.729, the “log2 fold change of degron read counts” value under setting [2] is -0.635, the “log2 fold change of degron read counts” value under setting [3] is 1.53 and the “log2 fold change of degron read counts” value (compound: thalidomide) is 1.97.

For the sequence FLCNVCGAAFTQKGNLLRHIKL [46F_47L_49N_50V_52G_53A_54A_55F_67L_, Q9UKT9], the “log2 fold change of degron read counts” value is, setting by setting: under setting [1], -1.6; under setting [2], -2.27; under setting [3], -0.522; (compound: thalidomide) -0.568.

As for FKCEICGAAFTQKGNLLRHIKL [46F_47K_49E_50I_52G_53A_54A_55F_67L_, Q9UKT9], the “log2 fold change of degron read counts” value is 2.15 under setting [1], -0.809 under setting [2], -1.83 under setting [3] and 0.606 (compound: thalidomide).

On to FTCEICGAAFTQKGNLLRHIKL [46F_47T_49E_50I_52G_53A_54A_55F_67L_, Q9UKT9], for which the “log2 fold change of degron read counts” value under setting [1] amounted to 3.16, the “log2 fold change of degron read counts” value under setting [2] worked out at 3.21, the “log2 fold change of degron read counts” value under setting [3] is 2.33 and the “log2 fold change of degron read counts” value (compound: thalidomide) is 3.02.

For the sequence FSCEICGAAFTQKGNLLRHIKL [46F_47S_49E_50I_52G_53A_54A_55F_67L_, Q9UKT9], the “log2 fold change of degron read counts” value came to 3.56 under setting [1], 2.95 under setting [2], 2.24 under setting [3] and 2.15 (compound: thalidomide).

Regarding FNCEICGAAFTQKGNLLRHIKL [46F_47N_49E_50I_52G_53A_54A_55F_67L_, Q9UKT9], the “log2 fold change of degron read counts” value by setting is: under setting [1], 3.08; under setting [2], 1.75; under setting [3], 0.0717; (compound: thalidomide) 0.718.

As for FCCEICGAAFTQKGNLLRHIKL [46F_47C_49E_50I_52G_53A_54A_55F_67L_, Q9UKT9], the “log2 fold change of degron read counts” value reads like this: under setting [1], 3.72; under setting [2], 3.1; under setting [3], 2.29; (compound: thalidomide) 2.46.
